Compound activity deposited in PubChem by National Center for Advancing Translational Sciences (NCATS).
Pol iota inh: blocks human DNA polymerase iota activity | Pol iota fluorescent replication assay, 10 min | Q9UNA4 | Potency, µM (top dose mostly 115 µM), for the others: at the highest dose activity, negative = inhibition, actives largely listed as inhibitors | AID 588590 | 1% of 390,000 active; note: potency is the fitted concentration of half-maximal effect
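Fluorescent replication assay read twice, at 0 min and 10 min after adding 50 nM (final) substrate. Enzyme (10 nM) and compounds were first incubated 15 min at room temperature; enzyme-free buffer wells were negative controls.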
POLB inh: blocks human DNA polymerase beta activity | P06746 | Pol beta primer extension/strand displacement, fluorescence kinetic | Potency, µM (doses to about 114 µM), inactives show at the top dose activity change, negative = inhibition, usual class: inhibitors | 1.3% of 340,000 active | AID 485314; note: potency is the fitted concentration of half-maximal effect; % is set by controls: 0 for no effect and ±100 for the full control effect
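Values derive from four-parameter Hill fits of normalized kinetic data: reads at 0 and 10 min following addition of 50 nM substrate to 10 nM Pol beta preincubated 15 min with compound.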
PI5P4K alpha inh: blocks human PI5P4K alpha kinase activity. max response, %. PI5P4Kalpha enzyme, ADP-Glo luminescence, 60 min; active compounds read low. P48426. 1.2% of 330,000 active; active = max response of -50% or lower; inconclusive = between -30% and -50%; inactive = -30% or higher; note: value at the top dose of about 77 µM; % is set by controls: 0 for no effect and ±100 for the full control effect
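Luminescence from ADP-Glo served as readout of PI5P4Kalpha activity in a qHTS format. Reaction: enzyme, substrate, compound, ATP at 5 microM final, 60 min at RT.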
POLK inh: blocks human DNA polymerase kappa activity; Q9UBT6; purified Pol kappa, fluorescent DNA synthesis assay, 10 min; Potency, µM (doses to about 107 µM), for inactives: at the highest dose activity, negative = inhibition, usual class: inhibitors; 0.53% of 400,000 active; AID 588579; note: potency is the fitted concentration of half-maximal effect; % is set by controls: 0 for no effect and ±100 for the full control effect
Target sequence (Q9UBT6 whole entry, looked up): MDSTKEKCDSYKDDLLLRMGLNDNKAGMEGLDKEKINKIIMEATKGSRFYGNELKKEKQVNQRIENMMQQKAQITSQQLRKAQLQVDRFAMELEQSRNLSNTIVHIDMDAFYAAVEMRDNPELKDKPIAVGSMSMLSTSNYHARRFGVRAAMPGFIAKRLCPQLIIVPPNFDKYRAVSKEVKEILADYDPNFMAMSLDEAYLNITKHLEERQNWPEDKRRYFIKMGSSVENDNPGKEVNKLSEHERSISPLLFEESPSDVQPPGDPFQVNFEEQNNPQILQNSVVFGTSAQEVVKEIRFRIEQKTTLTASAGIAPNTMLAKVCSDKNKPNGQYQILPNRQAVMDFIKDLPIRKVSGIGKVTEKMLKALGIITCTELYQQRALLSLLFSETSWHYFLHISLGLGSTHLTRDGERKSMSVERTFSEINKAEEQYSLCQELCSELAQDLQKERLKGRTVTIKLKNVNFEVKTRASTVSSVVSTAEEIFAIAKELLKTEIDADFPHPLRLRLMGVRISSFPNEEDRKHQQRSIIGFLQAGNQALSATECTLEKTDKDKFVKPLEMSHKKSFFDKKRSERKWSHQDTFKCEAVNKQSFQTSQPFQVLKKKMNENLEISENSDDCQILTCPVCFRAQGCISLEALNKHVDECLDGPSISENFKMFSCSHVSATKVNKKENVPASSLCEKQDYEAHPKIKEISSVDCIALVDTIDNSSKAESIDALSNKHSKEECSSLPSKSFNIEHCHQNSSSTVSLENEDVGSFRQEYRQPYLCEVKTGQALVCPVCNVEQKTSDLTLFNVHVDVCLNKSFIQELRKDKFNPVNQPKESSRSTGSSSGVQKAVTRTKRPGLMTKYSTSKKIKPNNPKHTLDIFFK
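50 nM final substrate added after 15 min RT preincubation of 10 nM Pol kappa with compound; fluorescence read at 0 and 10 min.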
POLH inh: blocks human DNA polymerase eta activity; Q9Y253; recombinant Pol eta, fluorescent DNA replication assay; Potency, µM (top dose mostly 114 µM), for the others: top-dose activity change, negative = inhibition, actives largely listed as inhibitors; 1.2% of 390,000 active; note: potency is the fitted concentration of half-maximal effect; % is set by controls: 0 for no effect and ±100 for the full control effect
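Pol eta at 10 nM preincubated with compounds 15 min at room temperature; reaction started with fluorescent substrate (50 nM final) and read kinetically at 0 and 10 min.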
WRN helicase inh: WRN helicase (human) inhibition. Q14191. WRN helicase unwinding, fluorescent forked duplex, kinetic. Potency, µM (titrated, usually from 114 µM), without a hit: at the highest dose activity change, negative = inhibition, hits mostly inhibitors. 0.46% of 360,000 active. AID 651768; note: potency is the fitted concentration of half-maximal effect; % is set by controls: 0 for no effect and ±100 for the full control effect; nearly all actives have a fitted effect of over 55% in size
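Screening of the MLSMR collection measured strand separation of a quenched forked DNA duplex (100 nM) by 20 nM WRN with 2 mM ATP, all final. Compounds were preincubated with enzyme 15 min at room temperature.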
An asterisk follows results filed as active; u = inconclusive; x = no result given; [ ] = remark or other dose. A selection: hits, their analogues and other compounds. The true share with any hit is near 2.8%. Unless noted, calls come from the whole dose curve; as a rule, active = well fitted curve in the direction sought with a large enough effect; inconclusive = small, poorly fitted or top-dose-only effect, or another doubt; inactive = no such curve, though single readings can be large; an effect the other way counts as inactive or inconclusive.

SMILES	Pol iota inh	POLB inh	PI5P4K alpha inh	POLK inh	POLH inh	WRN helicase inh
COc1ccc(/C=N/Nc2nn3cnnc3c3ccccc23)cc1	127.8%	1.78µM*	-7.0	-25.1%	u	u
CC(=O)Nc1cccc(NC(=O)CSc2ncc(-c3ccccc3)[nH]2)c1	u	14.1µM*	1.0	-25.4%	5.7%	-7.8%
CCN(CC)C(=S)SCc1csc(CC(=O)Nc2ccccc2C)n1	-1.9%	u	-7.2	-2.8%	-8.8%	-5.2%
CCN(CC(=O)NCc1cccs1)S(=O)(=O)c1ccccc1Cl	79.2%	x	-3.1	-7.2%	-13.0%	-30.8%
O=C(OCc1cc(=O)n2nc(-c3cccs3)sc2n1)c1cccc(F)c1	u	17.8µM*	x	-2.7%	u	x
C/C=C(/CCC1NCCc2c1[nH]c1ccccc21)[Si](C)(C)C (stereo unspecified)	11.8%	x	4.6	-19.8%	-24.1%	u
O=C(OCC(=O)N1CCN(c2ccccc2)CC1)c1ccc(Cl)nc1	26.1%	x	-6.0	2.9%	-10.8%	2.3%
CCCCCCCCN1C(=O)[C@H](CC(=O)N2CCCC2)C[C@@]2(C(=O)OCC)CCCC=C12	x	x	5.6	x	x	-14.5%
COc1cccc(CN(Cc2ccco2)c2cnc(S(C)(=O)=O)nc2C(=O)Nc2cccc(Cl)c2C)c1	13.8%	-15.1%	x	-16.9%	-18.4%	x
CCN(CC(=O)Nc1ccc(NC(C)=O)cc1)C(=O)C1CC1	x	x	2.9	x	-1.5%	3.5%
CC(C)NC(=O)CCn1c(SCc2c(F)cccc2Cl)nc2c(sc3ccccc32)c1=O	20.7%	-29.2%	x	-5.5%	-4.3%	x
COc1ccc(NC(=O)/C(Cl)=C(/Cl)S(=O)Cc2ccc(Cl)cc2)cn1 (stereo unspecified)	u	u	-3.2	-6.3%	u	22.4µM*
O=C(Cn1ncc(Cl)c(Cl)c1=O)NC1CCS(=O)(=O)C1 (stereo unspecified)	14.1µM*	u	u	u	u	-10.4%[11.6 µM]
CCOC(=O)c1cc2c(=O)n3ccccc3nc2n(Cc2ccco2)c1=NC(=O)c1ccccc1Br	14.1µM*	u	x	89.1µM*	u	x
C=CCOc1ccc(/C=C2\SC(=S)N(NS(=O)(=O)c3ccc(C)cc3)C2=O)cc1	u	u	-55.0*	-10.6%	50.1µM*	u
COc1cccc(C(=O)c2cn(CC(=O)NCc3ccco3)c3nc(C)ccc3c2=O)c1	22.4µM*	u	-28.7	89.1µM*	39.8µM*	u
N#C/C(=C(/O)COC(=O)CCc1ccc(S(=O)(=O)N2CCOCC2)cc1)c1nc2ccccc2[nH]1	-11.8%	35.5µM*	-51.6*	-23.1%	14.1µM*	-28.2%
O=C(CCS(=O)(=O)c1ccc(Br)cc1)NC1CCCCCC1	15.4%	u	1.3	-3.9%	25.1µM*	-13.3%[11.6 µM]
CN(CC(=O)Nc1ccc(Cl)c(C(F)(F)F)c1)C(=O)CNC(=O)C1CCCCC1	5.9%	x	8.8	-6.8%	-3.1%	2.8%
O=[N+]([O-])c1ccc(Cl)c(S(=O)(=O)/N=C(/Nc2cccnc2)c2ccccc2)c1	104.5%	x	-5.6	-13.7%	0.7%	u
COc1cccc(-c2nc(SCc3ccc(C)cc3)n3[nH]c(=O)cc3n2)c1	89.1µM*	u	x	-15.8%	-7.7%	x
Cc1cc(C)cc(NC(=O)CCCn2c(=O)c3cccn3c3ccccc32)c1	34.1%	-19.8%	x	-5.8%	-21.3%	x
COc1ccccc1CNC(=O)c1cnccn1	u	39.8µM*	x	u	70.8µM*	-16.1%[57.1 µM]
Cc1ccc(CNc2ccc3nnc(-c4ccccc4)n3n2)cc1	27.5%	56.2µM*	-1.6	-0.3%	u	-2.2%
CC1(C(=O)Nc2ccc3[nH]ncc3c2)CCN1C(=O)C1(c2ccccc2)CC1 (stereo unspecified)	x	x	-5.2	x	x	-6.3%
SMILES	Pol iota inh	POLB inh	PI5P4K alpha inh	POLK inh	POLH inh	WRN helicase inh
COc1cc(/C=C2\SC(=O)N(Cc3ccc(Cl)cc3)C2=O)cc([N+](=O)[O-])c1O	u	7.6%	-80.9*	-18.2%	79.4µM*	-5.7%[11.6 µM]
Cc1ccc(N2C(=O)C3C4C=CC(CC4)C3C2=O)cc1[N+](=O)[O-] (stereo unspecified)	18.4%	-0.3%	2.4	4.3%	-21.6%	-1.1%
Cc1[nH][nH]c(=O)c1C(c1ccc(-c2ccc(Cl)c(Cl)c2)o1)c1c(C)[nH][nH]c1=O	3.55µM*	-13.4%	-18.0	1.4%	u	0.3%
CCOC(=O)c1cc2c(=Cc3ccc(N(C)C)cc3)c3ccccc3n2[n+]1C	39.8µM*	x	-15.4	-20.0%	u	15.8µM*
COc1ccc(/C=C2\N=C(SC)SC2=O)cc1OC	-12.7%	3.9%	15.6	-10.0%	-16.8%	-1.0%
CN(C)c1ccc(/C=C2\C=Cc3ccccc32)cc1[N+](=O)[O-]	10.9%	x	x	-19.5%	x	x
COC(=O)CCC(=O)OC1(C)C(=O)C2=CN(Cc3ccc(OC)cc3)C(c3ccc(OC)cc3)=CC2=C(Br)C1=O (stereo unspecified)	81.3%	x	-12.6	-12.4%	-6.0%	1.9%
COc1ccc(/C=C/c2ccc3ccccc3[n+]2C)cc1OC	-86.8%	28.2µM*	-1.6	u	-2.2%	-19.5%
O=C(COc1ccccc1)Nc1sc2c(c1C(=O)Nc1ccccc1)CCCCC2	u	17.8µM*	x	u	79.4µM*	x
Cc1c(-c2ccc(Cl)cc2)c(=O)oc2c(CN3CCN(CCO)CC3)c(O)ccc12	1.5%	-0.4%	x	-2.5%[60.1 µM]	-0.1%	x
COc1ccc(S(=O)(=O)N(C)CC(=O)NCCCN2CCOCC2)cc1C	52.0%	x	-4.9	2.0%	-0.5%	20.3%
O=C1NC(=S)S/C1=C/c1ccc(Oc2cnccn2)cc1	8.8%	-2.0%	-77.9*	4.4%	-15.5%	-18.7%[57.1 µM]
O=C(O)c1ccc(/C=C2/SC(=S)N(Cc3ccccc3)C2=O)cc1	-18.2%	-28.3%	4.7	-3.5%	-16.4%	-3.4%
Cc1ccc(-c2nc(SCCOc3ccccc3C)n3[nH]c(=O)cc3n2)cc1	-2.5%	-22.1%	x	0.7%	-5.2%	x
CC1(C(=O)O)Sc2[nH]c(=O)sc2C2c3ccccc3OC(=O)C21 (stereo unspecified)	-2.0%	-9.9%	-90.7*	-15.0%	10.1%	-11.5%
CC[C@]12c3[nH]c4cc(-c5ccco5)ccc4c3CCN1C(=O)[C@@H](CC(=O)NCC13CC4CC(CC(C4)C1)C3)C[C@@H]2C(=O)N1CCN(C(=O)c2ccco2)CC1	28.2µM*	x	-51.4*	-25.6%	-13.4%	4.3%[11.6 µM]
